Laboratory results taken from ChEMBL document CHEMBL4808148, “HDAC6 screening dataset using tau-based substrate in an enzymatic assay yields selective inhibitors and activators” (2021).
Several values for one entry are separate records, joined by “and”; a condition that tells them apart may be missing. Equal entries are not always repeated. About 390 (7%) of roughly 5,600 compounds showed an effect of 50% or more. For the sample, strong results were picked, then their nearest neighbours and some compounds at random. Residues, ends and D or L forms follow the SMILES beside them.

How the values were obtained:
[1] = target: T1, Protein deacetylase HDAC6 (Homo sapiens) (UniProt Q9UBN7); conditions: at 10 µM
T1 sequence (whole entry): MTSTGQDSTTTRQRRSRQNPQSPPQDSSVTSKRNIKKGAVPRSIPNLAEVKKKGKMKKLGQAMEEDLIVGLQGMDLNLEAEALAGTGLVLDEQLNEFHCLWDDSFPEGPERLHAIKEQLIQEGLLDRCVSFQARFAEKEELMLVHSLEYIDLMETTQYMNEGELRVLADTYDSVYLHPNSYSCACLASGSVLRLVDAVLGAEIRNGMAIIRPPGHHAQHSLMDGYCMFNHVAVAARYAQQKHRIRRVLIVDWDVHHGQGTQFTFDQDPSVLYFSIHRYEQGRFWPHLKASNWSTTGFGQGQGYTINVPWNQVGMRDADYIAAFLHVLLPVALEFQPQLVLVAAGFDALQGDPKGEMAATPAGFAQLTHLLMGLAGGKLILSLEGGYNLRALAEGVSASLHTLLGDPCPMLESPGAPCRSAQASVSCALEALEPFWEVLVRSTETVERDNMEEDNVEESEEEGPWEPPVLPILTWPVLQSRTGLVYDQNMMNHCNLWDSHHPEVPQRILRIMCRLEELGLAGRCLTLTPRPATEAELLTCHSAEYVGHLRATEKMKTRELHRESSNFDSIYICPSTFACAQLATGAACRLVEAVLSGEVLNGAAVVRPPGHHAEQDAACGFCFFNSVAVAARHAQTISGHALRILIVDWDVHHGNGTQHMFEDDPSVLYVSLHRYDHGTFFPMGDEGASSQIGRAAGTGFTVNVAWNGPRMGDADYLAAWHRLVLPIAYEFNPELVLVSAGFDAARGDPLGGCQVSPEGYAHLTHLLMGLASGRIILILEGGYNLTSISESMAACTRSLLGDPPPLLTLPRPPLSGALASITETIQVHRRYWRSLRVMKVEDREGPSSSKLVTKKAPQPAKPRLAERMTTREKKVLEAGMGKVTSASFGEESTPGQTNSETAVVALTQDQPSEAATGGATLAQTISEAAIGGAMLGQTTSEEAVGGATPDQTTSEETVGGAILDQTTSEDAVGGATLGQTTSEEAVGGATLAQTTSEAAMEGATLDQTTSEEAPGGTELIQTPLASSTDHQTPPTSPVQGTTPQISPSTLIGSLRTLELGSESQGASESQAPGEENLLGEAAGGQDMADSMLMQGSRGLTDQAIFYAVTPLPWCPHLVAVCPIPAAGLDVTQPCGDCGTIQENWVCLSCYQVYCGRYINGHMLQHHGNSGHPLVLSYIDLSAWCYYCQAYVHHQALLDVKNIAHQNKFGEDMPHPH

[2] = target: Protein deacetylase HDAC6 (Homo sapiens) (UniProt Q9UBN7); conditions: at 10 µM; remark: listed apart in the source

Molecule	inhibition [1]	inhibition [2] [%]
CCOc1ccc2nc(S(N)(=O)=O)sc2c1	25.8%	
COc1ccc(-c2csc(NC(=O)[C@H]3CCCCN3S(=O)(=O)c3ccc(C)cc3)n2)cc1	0.15%	
O=C(O)[C@@H](S)[C@@H](S)C(=O)O	28.7%	
N#CC1(c2ccc(NC(=O)c3cccnc3NCc3ccncc3)cc2)CCCC1	51.4%	
O=[N+]([O-])c1cccc2c(Br)n[nH]c12	-0.83%	
COc1cc2c(cc1-c1c(C)noc1C)ncc1[nH]c(=O)n([C@H](C)c3ccccn3)c12	12.8%	
CC(=O)Nc1cccc(Nc2ncnc(N3CCC(OCc4ccc(OC(F)(F)F)cc4)CC3)n2)c1C	22.4%	
O=c1c(-c2ccc(O)cc2)coc2c(C3OC(CO)C(O)C(O)C3O)c(O)ccc12 (configuration not stated)	5.48%	
O=C(N[C@@H]1CC[C@@H](c2cccc(F)c2F)CN(CC(F)(F)F)C1=O)N1CCC(n2c(=O)[nH]c3ncccc32)CC1	21.5%	
O=C(/C=C/c1ccccc1)NCCO	81.5%	
CN(C)C(=O)Nc1cccc(-c2ccc(N(C)C)cc2)c1	94.6%	
C/C(O)=C(\C#N)C(=O)Nc1ccc(C(F)(F)F)cc1	58%	
COc1ccc([C@@H]2CC(=O)c3c(O)cc(O[C@@H]4O[C@H](CO[C@@H]5O[C@@H](C)[C@H](O)[C@@H](O)[C@H]5O)[C@@H](O)[C@H](O)[C@H]4O)cc3O2)cc1O	14.3%	
Mangafodipir (trisodium), CHEMBL5308448		18
CC(=O)[C@H]1CC[C@H]2[C@@H]3C[C@H](C)C4=CC(=O)CC[C@]4(C)[C@H]3[C@@H](O)C[C@]12C	19.3%	
O=c1c2c(c1=O)N(CCP(=O)(O)O)CCCN2	12.1%	
CC(=O)NC[C@H]1CN(c2ccc(-c3ccc(CNCc4cnn[nH]4)cc3)c(F)c2)C(=O)O1	35.9%	
C[C@@H]1O[C@@H](Oc2c(-c3cc(O)c(O)c(O)c3)oc3cc(O)cc(O)c3c2=O)[C@H](O)[C@H](O)[C@H]1O	-6.79%	
NCC(=O)N[C@@H](CCC(N)=O)C(=O)O (H-Gly-Gln-OH)	29.1%	
NKP-1339, CHEMBL5308480		34.9
Cc1ccc([N+](=O)[O-])cc1S(=O)(=O)N(C)C	6.18%	
Nc1cc(C(F)(F)F)c(-c2nc(N3CCOCC3)nc(N3CCOCC3)n2)cn1	-6.25%	

Molecule	inhibition [1]	inhibition [2] [%]
Nc1nc2c(ccc3ccccc32)s1	67.3%	
Cc1sc2c(c1C)C(c1ccc(Cl)cc1)=N[C@@H](CC(=O)Nc1ccc(OCCOCCOCCOCCNc3cccc4c3C(=O)N(C3CCC(=O)NC3=O)C4=O)cc1)c1nnc(C)n1-2 (some centres not stated)	9.19%	
O=C1C[C@@H](c2ccc(O)cc2)Oc2cc(O)ccc21	-5.99%	
Nc1nc2cc(-c3ccc4ncc(C(=O)N5CCOCC5)n4c3)ccc2o1	17.8%	
O=c1cc(-c2cccc3c2Sc2ccccc2S3)oc(N2CCOCC2)c1	82.8%	
O=C(Nc1cnn2ccc(N3CCC[C@@H]3c3cc(F)ccc3F)nc12)N1CC[C@H](O)C1	28.9%	
c1ccc(-c2n[nH]c3c2oc2ccccc23)cc1	95%	
CC(C)C[C@H](NC(=O)[C@@H](COC(C)(C)C)NC(=O)[C@H](Cc1ccc(O)cc1)NC(=O)[C@H](CO)NC(=O)[C@H](Cc1c[nH]c2ccccc12)NC(=O)[C@H](Cc1cnc[nH]1)NC(=O)[C@@H]1CCC(=O)N1)C(=O)N[C@@H](CCCNC(=N)N)C(=O)N1CCC[C@H]1C(=O)NNC(N)=O	7.12%	
COC1/C=C\OC2(C)Oc3c(C)c(O)c4c(O)c(cc(O)c4c3C2=O)NC(=O)/C(C)=C\C=C/C(C)C(O)C(C)C(O)C(C)C(OC(C)=O)C1C (configuration not stated)	5.48%	
Cc1ccc(-n2nc(C(C)(C)C)cc2NC(=O)Nc2ccc(OCCN3CCOCC3)c3ccccc23)cc1	71.1%	
COc1ccc2cc1Oc1ccc(cc1)C[C@H]1c3c(cc4c(c3Oc3cc5c(cc3OC)CCN(C)[C@@H]5C2)OCO4)CCN1C	-6.05%	
COc1cnc(-n2cnc(C)n2)c2[nH]cc(C(=O)C(=O)N3CCN(C(=O)c4ccccc4)CC3)c12	12.8%	
Nc1nc(OCC2CCCCC2)c2nc[nH]c2n1	33.5%	
CCC(C)(CN(C)C)OC(=O)c1ccccc1 (configuration not stated)	12.2%	
COc1cc2c(cc1OCCCN1CCCC1)N=C(N)C21CCC1	-4.1%	
C/C(=C\C(=O)Nc1ccccc1C(=O)O)c1ccc2ccccc2c1	27.8%	
COc1cc(/C=C/c2ccc(O)cc2)cc(OC)c1	99%	
CC(=O)NC[C@H]1CN(c2ccc(N3CCSCC3)c(F)c2)C(=O)O1	9.47%	
O=C(COc1ccc(C(=O)c2ccccc2)cc1)NC1CCN(Cc2ccccc2)CC1	-4.58%	
COc1ccc2nc(NC(=O)Nc3ccccc3)sc2c1	109%	
CCN(CC)c1ccc(C(=C2C=CC(=[N+](CC)CC)C=C2)c2ccccc2)cc1	101%	
Oc1ccc(/C=C/c2cc(O)cc(O)c2)cc1	97%	

Molecule	inhibition [1]	inhibition [2] [%]
Cn1c(=O)c2c(ncn2CC(=O)Nc2ccc(-c3ccccc3)nn2)n(C)c1=O	41.8%	
Cc1noc2c1-c1ccccc1C(c1ccc(Cl)cc1)=N[C@H]2CC(N)=O	43.6%	
NC(N)=O	5.48%	
Cc1ccccc1C(=O)c1ccc(Nc2ccc(Br)cc2N)cc1Cl	3.48%	
O=C(O)c1nc(=O)[nH]c(=O)[nH]1	-2.71%	
O=C(c1cccc(Br)c1)N1CCC(N2CCCC2)CC1	1.11%	
Cc1cccc(C)c1NC(=O)c1ccccc1C(=O)O	2.75%	
CCOc1ccc(NC(C)=O)cc1	-4.35%	
COc1ccc(C(=O)NCc2cccnc2)cc1C(=O)NCc1cccnc1	11.5%	
O=C(O)c1ccccc1	-0.18%	
CC1CS(=O)(=O)CCN1/N=C/c1ccc([N+](=O)[O-])o1 (configuration not stated)	-9.63%	
COC(=O)Nc1ccc(-c2nc(N3CCOCC3)c3cnn(C4CCN(C(=O)OC)CC4)c3n2)cc1	21.1%	
Nc1nc(-c2nn(Cc3ccccc3F)c3ncccc23)ncc1C1CC1	34.9%	
Cc1cnc(-c2ccccc2C(C)C)nc1NCc1ccc(-n2ccnn2)cc1	23.1%	
Nc1ncnc2c1ncn2[C@@H]1O[C@H](CO)C[C@H]1O	-9.63%	
O=C(Nc1ccccc1)Nc1ccc(-c2ccc(C(=O)[C@@H]3CCC[C@H]3C(=O)O)cc2)cc1	4.7% and 12.5%	
COc1cc(/C=C/c2ccc(OC)cc2OC)cc(OC)c1	86.2%	
Cn1nc(-c2ccc(C(F)(F)F)cc2)nc2c(=O)n(C)c(=O)nc1-2	12.3%	
COc1ccc(C(=O)c2ccc(C)cc2)c(O)c1	50.7%	
c1ccc(COCCCc2c[nH]cn2)cc1	20.5%	
O=S(=O)(O)c1cc(O)ccc1O	-4.71%	
O=C(O)C[C@H](O)C[C@H](O)CCc1c(C2CC2)nc2ccccc2c1-c1ccc(F)cc1	26%	

Molecule	inhibition [1]	inhibition [2] [%]
O=C1Nc2cc(Br)ccc2/C1=C1/Nc2ccccc2/C1=N\O	93.4%	
CC1=NN(c2ccccc2)C(=O)C1	-9.97%	
C[N+](C)(C)CC[N+]1(C)Cc2c(Cl)c(Cl)c(Cl)c(Cl)c2C1	10.9%	
CN(C)CC/C=C1/c2ccccc2COc2ccc(CC(=O)O)cc21	2.79%	
CCCC(=O)Nc1ncnc2c1ncn2C1O[C@@H]2COP(=O)(O)O[C@H]2[C@H]1OC(=O)CCC (some centres not stated)	3.41%	
CN(C)CCCN1c2ccccc2Sc2ccc(C(F)(F)F)cc21	89.2%	
Cc1cc(NCCO)nc(-c2ccc(Br)cc2)n1	85.2%	
CCC(=N\O)/C(C)=C/c1ccc(F)cc1	47.7%	
hemin, CHEMBL5308479		56.4
CCCCC1(COC(=O)CCC(=O)O)C(=O)N(c2ccccc2)N(c2ccccc2)C1=O	37.6%	
O=C(OCC(O)CO)c1ccccc1Nc1ccnc2cc(Cl)ccc12 (configuration not stated)	94.8%	
O=C(O)CCc1nc2ccccc2[nH]1	10.6%	
Nc1c2c(nc3ccccc13)CCCC2O (configuration not stated)	7.55%	
CC(=O)Oc1c(C)cc(OCC(O)CNC(C)C)c(C)c1C (configuration not stated)	28.4%	
CCCCOC(=O)c1cc2c(cn1)[nH]c1ccccc12	78.3%	
CSc1cc2c(cc1C(F)(F)F)N(C(=O)Nc1cccnc1)CC2	19.3%	
c1ccc2c(Oc3nc(Nc4ccc(N5CCOCC5)cc4)c4ncn(C5CCCCC5)c4n3)cccc2c1	2.11%	
COc1oc(=O)c2cc(N)ccc2c1Cl	22.8%	
CSCC[C@H](NC(=O)[C@H](CC(C)C)NC(=O)CNC(=O)[C@H](Cc1ccccc1)NC(=O)[C@H](Cc1ccccc1)NC(=O)[C@H](CCC(N)=O)NC(=O)[C@H](CCC(N)=O)NC(=O)[C@@H]1CCCN1C(=O)[C@H](CCCCN)NC(=O)[C@@H]1CCCN1C(=O)[C@@H](N)CCCN=C(N)N)C(N)=O	37.9%	
N=C(N)NCCC[C@@H](N)C(=O)N[C@@H](CCCNC(=N)N)C(=O)N1CCC[C@H]1C(=O)N1C[C@H](O)C[C@H]1C(=O)NCC(=O)N[C@@H](Cc1cccs1)C(=O)N[C@@H](CO)C(=O)N1Cc2ccccc2C[C@@H]1C(=O)N1[C@H](C(=O)N[C@@H](CCCNC(=N)N)C(=O)O)C[C@@H]2CCCC[C@@H]21	31.7%	
Cc1c(F)cc(C(=O)NC2CC2)cc1-c1ccc(C(=O)NCC(C)(C)C)cn1	-6.14%	
OCc1cc([C@@H](O)CNCCCCCCOCCOCc2c(Cl)cccc2Cl)ccc1O	59.3%	

Molecule	inhibition [1]	inhibition [2] [%]
CN(C)c1ccc2c(c1)Sc1cc(N(C)C)ccc1N2	66.8%	
CC(C)(C)c1ccc(/C=C/C(=O)Nc2ccc3c(c2)OCCO3)cc1	-7.4%	
COc1ccc(-c2cc(=O)c3c(O)cc(O[C@@H]4O[C@H](CO[C@@H]5O[C@@H](C)[C@H](O)[C@@H](O)[C@H]5O)[C@@H](O)[C@H](O)[C@H]4O)cc3o2)cc1O	30.2%	
N[C@@]1(C(=O)O)CC[C@H]2[C@H](C(=O)O)[C@H]21	5.51%	
COc1ccccc1N1CCN(CCCCN2C(=O)c3ccccc3C2=O)CC1	0.28%	
COc1ccc(C(=O)NCc2ccc(OCCN(C)C)cc2)cc1OC	1.13%	
COc1ccc2[nH]c(-c3ccccc3)c(CCNC(C)=O)c2c1	9.99%	
CCN(CC)CC1CCN(c2ncc3ncnc(Nc4ccc(F)c(Cl)c4)c3n2)CC1	22.9%	
CN1CCCC(CC2c3ccccc3Sc3ccccc32)C1 (configuration not stated)	34.4%	
CC(=O)Nc1cccc(O)c1	34.1%	
O=C(O)Cc1cccc2c(=O)cc(-c3ccccc3)oc12	23.3%	
CCS(=O)(=O)c1cccc(-c2cc(C(=O)NC3CCN(C)CC3)c(C)c3[nH]c4ncc(C)cc4c23)c1	12.4%	
Cn1cc(C2=C(c3ccc(Cl)cc3Cl)C(=O)NC2=O)c2ccccc21	-5.95%	
Cc1cccc(/C=N/Nc2cc(N3CCOCC3)nc(OCCc3ccccn3)n2)c1	1.14%	
Cc1ccc(S(=O)(=O)NC2c3ccccc3Oc3ccccc32)cc1	0.27%	
O=C1Nc2ccccc2/C1=C1/Nc2ccccc2/C1=N\O	100%	
CN[C@@H]1[C@H](OC2[C@H](O[C@H]3[C@H](O)[C@@H](O)[C@H](N=C(N)N)[C@@H](O)[C@@H]3N=C(N)N)O[C@@H](C)[C@]2(O)C=O)O[C@@H](CO)[C@H](O)[C@H]1O (some centres not stated)	17.6%	
Cc1c(-c2ccccc2)oc2c(C(=O)OCCN3CCCCC3)cccc2c1=O	11.8%	
Sodium stibogluconate, CHEMBL2079699		0.83
